p53ts 39C kill: p53ts cell cytotoxicity, nonpermissive temperature | H1299-p53A138V viability at 39C, ATP luminescence, 24 h | Potency, µM (doses to about 46.1 µM), without a hit: at the top dose activity change, negative = cell killing, hits mostly cytotoxic | 1.5% of 130,000 active | AID 902; further: on the % scale 0 is the no-effect control and ±100 the full control effect; nearly all actives have a fitted effect of over 55% in size
IkB signaling: IkB pathway inhibition in ABC-DLBCL cells; ABC-DLBCL IkBa-CBG/CBR dual luciferase ratio, 4 h; response scale: scaled: untreated 0%, proteasome inhibitor 100%; Potency, µM (series often up to 57.1 µM), inactives show top-dose IkBa stabilization activation; 0.04% of 110,000 active; AID 445; active means well fitted curve in the direction sought with a large enough effect in the signal ratio, not every such curve was filed as active; inconclusive means small, poorly fitted or top-dose-only effect, or a change in a side signal; the % refers to the signal ratio;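 further: the direction sought is a rising ratio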
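Luminescence ratio of IκBα-fused green versus native red beetle luciferase in OCI-Ly3 cells, 4 h post-doxycycline with compound; red signal alone, scaled from basal (0%) to zero light (-100%), flagged nonspecific or cytotoxic effects.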
Imprint erasure: genomic imprint erasure induction | mouse ES Peg3-LacZ reporter, beta-gal luminescence, 40 h | Potency, µM (series often up to 60.7 µM), without a hit: at the highest dose activity change, positive = activation, most hits filed as activators | 0.02% of 110,000 active | AID 1948
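Gelatin-coated wells received 300 freshly trypsinized female ES cells with a Peg3LacZ-Neo reporter on the maternal allele, then incubated 40 hours at 37C. BetaGlo was added for 5 minutes at room temperature before a single luminescence read.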
p53ts 32C kill: cytotoxicity in p53ts cells at permissive temperature | H1299-p53A138V at 32C, ATP luminescence viability, 24 h | Potency, µM (series often up to 46.1 µM), for the others: at the highest dose activity change, negative = cytotoxicity, actives largely listed as cytotoxic | 0.93% of 130,000 active;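 further: 0% = DMSO and -100% = full killing by reference compound; nearly all actives have a fitted effect of over 55% in size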
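ATP-content luminescence (ATPlite) read-out after 24 h compound exposure at 32C in H1299-p53A138V cells (600/well). Tested up to 46 uM. Normalized to DMSO (0%) and 100 uM tamoxifen (100% killing); Hill-fit AC50.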
HEK293 cAMP cs: counter-screen for TSHR agonists: cAMP increase in parental HEK293; AID 938; parental HEK293 CNG cAMP sensor, membrane potential fluorescence; 2.5% of 73,000 active; Potency, µM (highest dose often 57.1 µM), without a hit: at the highest dose activation, actives largely listed as activators; further: % of control where 0% means no effect; nearly all actives have a fitted effect of over 55% in size
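Parental HEK 293 cells stably expressing a modified CNG channel (no TSHR) report cAMP rise as membrane depolarization. Membrane potential dye with 100 uM RO 20-1724 was loaded for 60 min at room temperature, then compound added for 30 min; fluorescence read at 590 nm.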
TSHR ag: TSH receptor (human) agonism; P16473; HEK293-CNG-TSHR cells (CNG channel as cAMP sensor), membrane potential dye, cAMP; Potency, µM (highest dose often 57.1 µM), for the others: at the highest dose activation, usual class: activators; 0.48% of 73,000 active; active means well fitted activation curve with a large enough effect in the main read-out, with a control signal flat, not every such curve was filed as active; inconclusive means small, poorly fitted or top-dose-only effect, or a change in a side signal; inactive means no such curve, though single readings can be large or run the other way; % of control where 0% means no effect;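 further: the control signal comes from parental cells without the receptor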
Target sequence (P16473 whole entry, looked up): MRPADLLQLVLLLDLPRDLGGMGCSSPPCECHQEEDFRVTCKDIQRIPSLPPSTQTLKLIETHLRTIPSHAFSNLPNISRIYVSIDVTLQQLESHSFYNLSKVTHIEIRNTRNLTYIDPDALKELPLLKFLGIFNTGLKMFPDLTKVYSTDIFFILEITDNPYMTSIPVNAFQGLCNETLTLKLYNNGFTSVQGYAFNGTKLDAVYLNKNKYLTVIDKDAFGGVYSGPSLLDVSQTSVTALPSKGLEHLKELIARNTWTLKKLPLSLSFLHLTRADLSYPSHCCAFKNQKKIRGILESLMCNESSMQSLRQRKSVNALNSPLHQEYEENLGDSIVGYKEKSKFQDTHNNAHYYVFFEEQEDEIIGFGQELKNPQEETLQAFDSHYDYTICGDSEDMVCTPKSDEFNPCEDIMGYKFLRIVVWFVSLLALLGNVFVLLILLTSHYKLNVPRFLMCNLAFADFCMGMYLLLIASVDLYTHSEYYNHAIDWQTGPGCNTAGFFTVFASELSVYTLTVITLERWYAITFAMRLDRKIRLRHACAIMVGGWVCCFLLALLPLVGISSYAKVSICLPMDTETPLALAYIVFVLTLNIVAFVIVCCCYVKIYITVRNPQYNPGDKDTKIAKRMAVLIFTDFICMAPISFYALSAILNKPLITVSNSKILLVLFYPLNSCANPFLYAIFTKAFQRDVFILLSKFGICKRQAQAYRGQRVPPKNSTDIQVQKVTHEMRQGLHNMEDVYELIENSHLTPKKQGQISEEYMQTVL
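HEK 293 cells stably expressing TSHR and a cAMP-gated CNG channel; parental CNG-only cells as counterscreen. Cells preloaded 60 min with membrane potential dye plus 100 uM RO 20-1724, then compound 30 min; fluorescence read at 590 nm.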
* = called active by the depositor; u = inconclusive; x = no result shown; [ ] = remark or other dose. Most compounds without a hit are left out; they make up all but 3.1% or so of the library. Unless noted, the call rests on the fitted dose curve; in most records, active means well fitted curve in the direction sought with a large enough effect; inconclusive means small, poorly fitted or top-dose-only effect, or another doubt; inactive means no such curve, though single readings can be large; an effect the other way counts as inactive or inconclusive. Potency means the concentration at half of the fitted maximal effect.

SMILES	p53ts 39C kill	IkB signaling	Imprint erasure	p53ts 32C kill	HEK293 cAMP cs	TSHR ag
CC(C)CCn1c(N)c(C(=O)OCC2CCCO2)c2nc3ccccc3nc21 (stereo not given)	5%	-1%	7%	-28%	20µM*	u
COc1ccc(C(=O)c2c(C)n(CCN3CCOCC3)c3cc(I)ccc23)cc1	28%	u	-9%	41%	6.3µM*	u
CNC1(c2ccccc2Cl)CCCCC1=O (stereo not given)	x	x	3%	x	x	x
CCN(CC)c1ncnc2c1ncn2[C@@H]1O[C@@H](COP(=O)(O)OP(=O)(O)C(Br)(Br)P(=O)(O)O)[C@H](O)[C@@H]1O	15%	-1%	x	15%	24%	8%
CS(=O)c1ccc(-c2nc(-c3ccc(F)cc3)c(-c3ccncc3)[nH]2)cc1 (stereo not given)	-2%	0%	-6%	21%	-30%	u
CC(=O)OC1C[C@H](O[C@@H]2C(O)C[C@H](O[C@@H]3C(O)C[C@@H](OC4CC[C@]5(C)C(CCC6C5CC(O)[C@@]5(C)C(C7=CC(=O)OC7)CC[C@@]65O)C4)OC3C)OC2C)O[C@H](C)[C@H]1O[C@H]1OC(CO)C(O)C(O)C1O (stereo not given in full)	u	x	1%	-28%	x	x
C=CCN1CC[C@@]23CCCC[C@@H]2[C@@H]1Cc1ccc(O)cc13	-10%	3%	x	3%	11%	21%
Oc1ccc([C@H](O)C2CCCCN2)cc1O (stereo not given in full)	x	x	-10%[10.9 µM]	x	x	x
CC(C)C(=O)c1cn(Cc2ccccc2C#N)c2ccccc12	-6%	6%	-17%	6%	25µM*	u
Cc1cc(NC(=O)c2cc(-c3cccc(Cl)c3)on2)nn1Cc1ccc(Cl)cc1	u	u	-10%[10.9 µM]	-8%	x	x
NCCc1c[nH]c2ccccc12	-7%	-1%	-12%	-4%	-3%	-2%
O=C(O)C[SH+]CC(=O)O.O=C(O)C[SH+]CC(=O)O.[Cu]	x	x	-10%[10.9 µM]	x	x	x
CC(C)CCCC1(C)C=Cc2c(O)c3c(c(CCC(C)C)c2O1)OC12C(CC4CC1C(C)(C)OC2(CCC(C)C(=O)O)C4O)C3=O (stereo not given)	u	x	u	25%	x	x
CC(C)=CCCC1(C)C=Cc2c(O)c3c(c(CC=C(C)C)c2O1)OC12C(=CC4CC1C(C)(C)OC2(C/C=C(/C)C(=O)O)C4O)C3=O (stereo not given)	5µM*	x	-40%	5µM*	x	x
C/C=C(/C)C(=O)O[C@H]1C(C)=C2C([C@@H]1OC(=O)CCCCCCC)[C@@](C)(OC(C)=O)C[C@@H](OC(=O)CCC)[C@@]1(O)[C@H]2OC(=O)[C@@]1(C)O (stereo not given in full)	x	x	-31%	x	x	x
c1ccc(N2CCCC3(CCNCC3)C2)cc1	-20%	0%[11.4 µM]	x	-7%	u	u
Cc1c(C(=O)c2ccc3ccccc3c2)c2cccc3c2n1[C@H](CN1CCOCC1)CO3	-9%	u	-13%	6%	28%	13%
CNc1ccccc1C(=O)O	6%	x	-9%	-6%	x	x
c1ccc(N2CCCC3(CCNCC3)C2)nc1	-11%	2%[11.4 µM]	x	-8%	16µM*	u
O=C(Oc1ccccc1)N1CCC2(CCCN(Cc3ccccc3)C2)CC1	-2%	2%[11.4 µM]	x	-12%	u	u
CC(=O)[C@@H]1CC[C@H]2[C@H]3CC[C@H]4C[C@@H](O)CC[C@]4(C)[C@@H]3CC[C@]12C	-5%	15%	x	-16%	8%	12%
O=P(c1ccccc1)(c1ccccc1)N1CC2(CC2)CC(O)(c2ccccc2)C1 (stereo not given)	-5%	x	-7%	13%	0.79µM*	u
Nc1ncnc2c1ncn2[C@@H]1O[C@H](COP(=O)(O)CP(=O)(O)OP(=O)(O)O)[C@H](O)[C@H]1O	x	x	6%	x	x	x
CC(=O)N(C1=NCCCS1)c1ccc(F)cc1	-12%	-1%	-8%	-5%	1.6µM*	u
COc1ccc2c(c1)c(C(=O)CN1CCN(C)CC1)c(C)n2Cc1ccccc1	8%	4%	-12%	-6%	u	u
SMILES	p53ts 39C kill	IkB signaling	Imprint erasure	p53ts 32C kill	HEK293 cAMP cs	TSHR ag
Oc1c(Cl)c(Cl)c(Cl)c(Cl)c1Cl	25%	u	0%	-9%[1.84 µM]	32µM*	u
COc1cccc(N2CCN(Cc3ccc(Cl)cc3)CC2)c1	4%	2%	-11%	1%	8%	6%
CNc1ccc2oc(C[C@H]3O[C@]4(CC[C@H]3C)O[C@H]([C@H](C)C(=O)c3ccc[nH]3)[C@H](C)C[C@H]4C)nc2c1C(=O)O	3.2µM*	u	-28%	4µM*	11%	-1%
ClC1=C(Cl)C2(Cl)C3C4CC(C5OC45)C3C1(Cl)C2(Cl)Cl (stereo not given)	-7%	u	-9%	12%	21%	25µM*
Oc1ccc2c3c1O[C@@H]1c4[nH]c5c(c4C[C@@]4(O)[C@@H](C2)N(CC2CC2)CC[C@]314)C[C@]1(O)[C@@H]2Cc3ccc(O)c4c3[C@@]1(CCN2CC1CC1)[C@H]5O4	14%	5%	x	-13%	u	u
COC(=O)c1c(C)oc2ccc(OC(=O)N3CCOCC3)cc12	-1%	0%	-16%	9%	5%	25µM*
CC(=O)[O][Hg][c]1ccccc1	1.6µM*	u	-94%	1µM*	u	u
CCCCCCCCCCCCCC(=O)O[C@H]1[C@@H](C)[C@@]2(O)[C@@H](C=C(CO)C[C@]3(O)C(=O)C(C)=C[C@@H]23)C2C(C)(C)[C@]21OC(C)=O (stereo not given in full)	16µM*	u	x	u	u	u
COc1c(C)cc(Br)cc1C(=O)Nc1ccc(-c2nc3ncccc3o2)cc1	6.3µM*	14%	-18%[10.9 µM]	-28%	x	x
CN1[C@@H]2CC[C@H]1CC(O[C@@H](c1ccccc1)c1ccccc1N)C2 (stereo not given in full)	4%	6%	x	-12%	-3%	21%
C=CC(C)=O	0%	0%	25%	-16%[1.84 µM]	u	u
O=C(Oc1ccc2ccc(OC(=O)N3CCOCC3)cc2c1)N1CCOCC1	-25%	-3%	-48%	-11%	u	u
O=C1OCCN1P(=O)(c1ccccc1)c1ccccc1	6%	2%	5%	-1%	10%	-10%
CC1CC[C@@]2(OC1)OC1C(O)C3C4CC[C@H]5CC(O[C@@H]6O[C@@H](CO)[C@H](OC7OC(CO)C(O)C(OC8OCC(O)C(O)[C@H]8O)[C@@H]7O[C@@H]7OC(CO)[C@H](O)[C@@H](O[C@@H]8OC(CO)C(O)C(O)C8O)C7O)C(O)C6O)C(O)C[C@]5(C)C4CC[C@]3(C)C1C2C (stereo not given in full)	6.3µM*	x	-37%	6.3µM*	x	x
N[C@H](Cc1c[nH]c2ccccc12)P(=O)(O)O	3%[9.22 µM]	0%[11.4 µM]	0.63µM*	-1%[9.22 µM]	0%[11.4 µM]	-2%[11.4 µM]
CCOC(=O)c1ccc(N2C(=O)c3n[nH]c(-c4cccs4)c3C2c2ccc(C(C)(C)C)cc2)cc1 (stereo not given)	16µM*	u	-16%[10.9 µM]	u	x	x
